Source: PubChem (National Center for Advancing Translational Sciences (NCATS))
Rows were chosen to be rich in hits. Some 10% of all compounds tested hit in one or more screens of this group.
Gal4-VP16 FLuc – Gal4-VP16 reporter inhibition counter-screen. Potency, µM (doses to about 53.6 µM), inactives show at the highest dose activity, negative = inhibition, hits mostly inhibitors. Drosophila S2 Gal4-VP16 UAS-luciferase, luminescence, 20 h. hit rate 3.5% among 310,000;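 also: Gal4-VP16 expression switched on by copper sulfate through the metallothionein promoter; % is scaled to controls: 0 for no effect and ±100 for the full control effect; nearly all actives have a fitted effect of over 50% in size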
SW480 rerep – inducers of DNA re-replication in SW480 colon cancer cells | SW480 DNA re-replication, Hoechst DNA content imaging, 48 h | Potency, µM (doses to about 46.1 µM), for inactives: top-dose re-replication activation, usual class: activators | hit rate 1.8% among 340,000 | AID 624297; also: % of control where 0% means no effect; nearly all actives have a fitted effect of over 55% in size
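Image-based read-out: total Hoechst fluorescence of nuclei (405 nm excitation, 500-530 nm emission), with hits raising the fraction of high-intensity nuclei. SW480 colon cells incubated 48 hr with compounds at 37 C.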
RORg inh – blocks mouse ROR gamma transcriptional activity; P51450; Drosophila S2 Gal4-RORgamma UAS-luciferase reporter, 20 h; Potency, µM (highest dose often 53.6 µM), inactives show at the highest dose activity change, negative = inhibition, actives largely listed as inhibitors; hit rate 5.4% among 310,000; AID 2551; also: % is scaled to controls: 0 for no effect and ±100 for the full control effect; nearly all actives have a fitted effect of over 60% in size
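ROR gamma transcriptional activity was tracked as Gal4-UAS luciferase output in stably transfected Drosophila Schneider cells, with compound added 1 hr before 700 uM copper sulfate induction and a 20 hr ambient-temperature incubation.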
ELG1 DNA repair – ELG1-dependent DNA repair inhibition; HEK293T ELG1-luciferase reporter, luminescence, 16 h; DNA damage induced by 5-fluorouridine; Potency, µM (highest dose often 46.1 µM), inactives show at the highest dose activity change, negative = inhibition, actives largely listed as inhibitors; hit rate 2.3% among 330,000; also: % is scaled to controls: 0 for no effect and ±100 for the full control effect; nearly all actives have a fitted effect of over 55% in size
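Step one: seed 2,000 cells per well. Step two: pin-transfer compound or DMSO alongside 5-fluorouridine. Step three: incubate 16 hr, 37 °C, 5% CO2. Step four: add ONE-Glo, wait 30 min, read luminescence.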
MCF10A rerep – induces DNA re-replication in MCF 10a normal breast cells. MCF 10A DNA re-replication, Hoechst nuclear intensity, 48 h. Potency, µM (series often up to 46.1 µM), inactives show at the top dose activity, positive = re-replication, actives largely listed as activators. hit rate 2.9% among 350,000. AID 624296; also: % of control where 0% means no effect; nearly all actives have a fitted effect of over 50% in size
ELG1 FLuc counter – luciferase inhibition in cell-free luciferin readout for ELG1 hits; Potency, µM (highest dose often 46.1 µM), without a hit: at the top dose activity change, negative = inhibition, most hits filed as inhibitors; shares compounds with ELG1 DNA repair; hit rate 3% among 350; cell-free firefly luciferase luminescence counter-screen, ViewLux; also: % is scaled to controls: 0 for no effect and ±100 for the full control effect
ELG1-Luc inh – inhibits ELG1-dependent DNA repair in HEK293T cells, confirmed. shares compounds with ELG1 DNA repair. Potency, µM (top dose mostly 46.1 µM), for inactives: at the top dose activity change, negative = inhibition, hits mostly inhibitors. AID 624248. hit rate 68% among 670. HEK293T ELG1-luciferase levels, luminescence; cells co-treated with 5-fluorouridine; also: % is scaled to controls: 0 for no effect and ±100 for the full control effect; nearly all actives have a fitted effect of over 55% in size
Target sequence (Q96QE3 whole entry, looked up): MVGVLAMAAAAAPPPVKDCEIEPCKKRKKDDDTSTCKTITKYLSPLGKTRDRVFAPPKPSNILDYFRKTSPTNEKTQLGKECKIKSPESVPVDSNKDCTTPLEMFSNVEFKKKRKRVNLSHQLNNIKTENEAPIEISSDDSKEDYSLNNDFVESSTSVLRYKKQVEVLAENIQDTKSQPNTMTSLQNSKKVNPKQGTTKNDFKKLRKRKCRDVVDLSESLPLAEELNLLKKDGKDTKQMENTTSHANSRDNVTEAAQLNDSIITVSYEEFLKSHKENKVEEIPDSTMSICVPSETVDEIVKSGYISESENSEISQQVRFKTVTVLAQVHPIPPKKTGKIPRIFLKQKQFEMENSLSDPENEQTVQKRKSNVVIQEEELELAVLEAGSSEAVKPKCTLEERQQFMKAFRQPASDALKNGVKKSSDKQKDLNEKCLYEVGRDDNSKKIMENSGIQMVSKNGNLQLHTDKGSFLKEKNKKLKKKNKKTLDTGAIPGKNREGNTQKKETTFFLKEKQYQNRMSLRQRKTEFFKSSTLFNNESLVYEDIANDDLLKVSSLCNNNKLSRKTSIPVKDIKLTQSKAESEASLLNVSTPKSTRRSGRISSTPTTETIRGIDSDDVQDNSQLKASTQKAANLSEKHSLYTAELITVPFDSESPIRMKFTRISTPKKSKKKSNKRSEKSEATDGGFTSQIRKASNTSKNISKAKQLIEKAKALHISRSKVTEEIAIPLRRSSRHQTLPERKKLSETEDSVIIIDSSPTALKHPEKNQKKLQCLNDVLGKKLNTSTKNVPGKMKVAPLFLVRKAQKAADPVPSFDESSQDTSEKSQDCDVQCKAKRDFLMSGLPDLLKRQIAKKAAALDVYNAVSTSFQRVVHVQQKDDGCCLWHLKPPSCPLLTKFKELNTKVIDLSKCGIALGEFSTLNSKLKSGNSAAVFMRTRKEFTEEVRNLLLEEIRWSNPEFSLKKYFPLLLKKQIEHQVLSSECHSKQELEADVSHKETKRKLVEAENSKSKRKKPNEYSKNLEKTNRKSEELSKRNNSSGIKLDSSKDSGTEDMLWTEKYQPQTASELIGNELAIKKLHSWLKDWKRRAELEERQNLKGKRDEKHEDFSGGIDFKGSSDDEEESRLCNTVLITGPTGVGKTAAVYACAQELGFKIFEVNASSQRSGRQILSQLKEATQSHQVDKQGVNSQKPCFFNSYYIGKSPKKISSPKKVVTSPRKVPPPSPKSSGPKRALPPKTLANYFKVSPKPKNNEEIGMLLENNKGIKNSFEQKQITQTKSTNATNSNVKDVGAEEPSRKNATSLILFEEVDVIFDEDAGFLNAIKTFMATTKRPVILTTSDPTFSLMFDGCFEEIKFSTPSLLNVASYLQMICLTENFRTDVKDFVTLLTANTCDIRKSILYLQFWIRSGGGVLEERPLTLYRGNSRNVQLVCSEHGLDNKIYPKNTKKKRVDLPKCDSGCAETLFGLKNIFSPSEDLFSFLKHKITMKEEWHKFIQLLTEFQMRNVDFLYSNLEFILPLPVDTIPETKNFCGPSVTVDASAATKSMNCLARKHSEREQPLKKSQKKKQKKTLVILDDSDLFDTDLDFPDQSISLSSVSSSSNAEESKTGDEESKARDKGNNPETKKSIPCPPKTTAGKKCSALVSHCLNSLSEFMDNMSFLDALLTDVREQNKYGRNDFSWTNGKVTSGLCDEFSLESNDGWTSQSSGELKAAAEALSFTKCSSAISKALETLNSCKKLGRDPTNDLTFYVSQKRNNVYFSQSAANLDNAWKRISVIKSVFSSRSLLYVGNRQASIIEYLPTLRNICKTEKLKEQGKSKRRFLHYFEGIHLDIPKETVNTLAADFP
ELG1 MMS Luc – MMS-stimulated human ELG1 repair inhibition, confirmed; shares compounds with ELG1 DNA repair; HEK293T luciferase-tagged ELG1 level, MMS stimulated; Potency, µM (highest dose often 46.1 µM), inactives show top-dose activity change, negative = inhibition, usual class: inhibitors; hit rate 53% among 670; also: % is scaled to controls: 0 for no effect and ±100 for the full control effect; nearly all actives have a fitted effect of over 60% in size
ELG1 5-FU – confirmation of ELG1 repair inhibitors: viability with 5FU | shares compounds with ELG1 DNA repair | cell viability with 5-FU, ELG1-dependent repair | Potency, µM (highest dose often 46.1 µM), for inactives: at the top dose activity change, negative = viability loss, hits mostly cytotoxic | 670 tested, under 10 active | AID 624250;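 also: ELG1-luc HEK293T cells cotreated with 5-fluorouridine at 10 µM final; viability measured 16 h after compound addition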
ELG1 MMS viab – confirmation of ELG1 repair inhibitors: viability with MMS | Potency, µM (highest dose often 46.1 µM), inactives show top-dose activity change, negative = viability loss, actives largely listed as cytotoxic | Cell viability with MMS, ELG1-dependent DNA repair | hit rate 33% among 670 | shares compounds with ELG1 DNA repair | AID 624251;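 also: ELG1-luc HEK293T cells co-treated with 10 µM MMS; viability read 16 h after compound addition; % is scaled to controls: 0 for no effect and ±100 for the full control effect; nearly all actives have a fitted effect of over 60% in size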
Cell viab unstim – affects unstimulated cell viability, ELG1 hit counter-screen | shares compounds with ELG1 DNA repair | cell viability counter-screen, unstimulated, luminescence | Potency, µM (titrated, usually from 45.9 µM), inactives show top-dose activity change, negative = loss of viability, usual class: cytotoxic | hit rate 8% among 900;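 also: compound exposure lasted 16 hours before reading; % is scaled to controls: 0 for no effect and ±100 for the full control effect; nearly all actives have a fitted effect of over 55% in size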
FLuc enzyme – counter-screen for ELG1 repair inhibitors: firefly luciferase inhibition; purified firefly luciferase, luminescence counter-screen; AID 624253; Potency, µM (series often up to 57.5 µM), for inactives: at the top dose activity, negative = inhibition, hits mostly inhibitors; hit rate 10% among 350; shares compounds with ELG1 DNA repair; also: % is scaled to controls: 0 for no effect and ±100 for the full control effect
An asterisk follows results filed as active; [ ] = dose if it differs, or a comment. Calls follow the shape of the dose curve; as a rule, active = well fitted curve in the direction sought with a large enough effect; inconclusive = small, poorly fitted or top-dose-only effect, or another doubt; inactive = no such curve, though single readings can be large; an effect the other way counts as inactive or inconclusive. Potency is read from the fitted curve at half-maximal effect.

For Cc1ccccc1-n1nc(CSc2nc3ccccc3[nH]2)c(-c2ccccc2)c1N the results were Gal4-VP16 FLuc inconclusive, SW480 rerep 10%, RORg inh inconclusive, ELG1 DNA repair inconclusive and MCF10A rerep 30%.
Screening COC(=O)c1c(NC(=O)CCS(=O)(=O)c2ccccc2)sc2c1CCN(C)C2 returned Gal4-VP16 FLuc 2%, SW480 rerep inconclusive, RORg inh -25%, ELG1 DNA repair 2% and MCF10A rerep inconclusive.
CCOc1ccc(NS(=O)(=O)c2ccc(C(=O)NCC(c3ccc(OC)cc3)N3CCOCC3)cc2)cc1 (configuration not stated) was read as SW480 rerep 7%, ELG1 DNA repair 6% and MCF10A rerep 14%.
Screening C[C@@H]1C[C@H](Nc2ccccc2)c2ccccc2N1C(=O)c1cccnc1 returned Gal4-VP16 FLuc 7%, SW480 rerep inconclusive, RORg inh 2%, ELG1 DNA repair inconclusive and MCF10A rerep 13µM*.
`COc1cc2nc(CN(CCC(C)C)Cc3nc4cc(OC)c(OC)cc4c(=O)[nH]3)[nH]c(=O)c2cc1OC` gave Gal4-VP16 FLuc 6.3µM*, SW480 rerep 4%, RORg inh 0.79µM*, ELG1 DNA repair 1.5µM*, MCF10A rerep 7%, ELG1-Luc inh 2.8µM*, ELG1 MMS Luc inconclusive, ELG1 5-FU inconclusive, ELG1 MMS viab 7% and Cell viab unstim -17%.
For CCOC(=O)C1=C(C)NC(=O)NC1/C=C\c1ccccc1 (configuration not stated) the results were Gal4-VP16 FLuc -11%, SW480 rerep -1%, RORg inh 1%, ELG1 DNA repair 9% and MCF10A rerep inconclusive.
For COc1cc(C(=O)OCCc2cc3ccccc3c(=O)o2)cc(OC)c1OC the results were SW480 rerep 8.2µM*, ELG1 DNA repair inconclusive, MCF10A rerep 15µM*, ELG1-Luc inh 4.4µM*, ELG1 MMS Luc inconclusive, ELG1 5-FU inconclusive, ELG1 MMS viab inconclusive and Cell viab unstim inconclusive.
c1ccc2c(c1)Nc1cc3ccccc3cc1S2 was read as Gal4-VP16 FLuc 7%, SW480 rerep 3%, RORg inh 1%, ELG1 DNA repair inconclusive and MCF10A rerep inconclusive.
Screening Cc1cc(C(=O)NNC(=O)c2cccs2)c(C)o1 returned SW480 rerep -12%, ELG1 DNA repair inconclusive and MCF10A rerep -1%.
COc1ccc(NC(=O)c2sc3ncnc(N4CCN(c5ccccn5)CC4)c3c2C)cc1Cl was read as Gal4-VP16 FLuc 0%, SW480 rerep inconclusive, RORg inh 8%, ELG1 DNA repair 2.6µM*, MCF10A rerep inconclusive, ELG1 FLuc counter 4%, ELG1-Luc inh 5.6µM*, ELG1 MMS Luc 13µM*, ELG1 5-FU -7%, ELG1 MMS viab inconclusive, Cell viab unstim inconclusive and FLuc enzyme -3%.
For NS(=O)(=O)c1ccc(CCNCc2cc(Cl)ccc2OCc2ccccc2)cc1 the results were Gal4-VP16 FLuc inconclusive, SW480 rerep 1%, RORg inh inconclusive, ELG1 DNA repair -12% and MCF10A rerep -8%.
`FC(F)(F)c1cc(-c2ccccc2)nc(N2CCOCC2)n1` gave Gal4-VP16 FLuc -2%, SW480 rerep -1%[9.22 µM], RORg inh 0.79µM*, ELG1 DNA repair 1% and MCF10A rerep 4%.
`O=C1/C(=C/c2ccc(O)c(O)c2)Oc2ccccc21` gave Gal4-VP16 FLuc inconclusive, RORg inh inconclusive and Cell viab unstim -12%.
CCOC(=O)N1CCN(C(=O)c2cc(COc3ccc4ncccc4c3)on2)CC1 was read as Gal4-VP16 FLuc 7.1µM*, SW480 rerep 18%, RORg inh inconclusive, ELG1 DNA repair 9.2µM*, MCF10A rerep inconclusive, ELG1 FLuc counter -5%, ELG1-Luc inh 20µM*, ELG1 MMS Luc 5.6µM*, ELG1 5-FU 0%, ELG1 MMS viab 4.5µM*, Cell viab unstim 14µM* and FLuc enzyme -3%.
`O=C(/C=C\c1ccccc1[N+](=O)[O-])Nc1ccccc1` gave Gal4-VP16 FLuc 22%, SW480 rerep -33%, RORg inh 39%, ELG1 DNA repair inconclusive and MCF10A rerep inconclusive.
`COc1cc(/C=N/NC(=O)Nc2cccc3nsnc23)cc(OC)c1OC` gave Gal4-VP16 FLuc 4%, SW480 rerep inconclusive, RORg inh inconclusive, ELG1 DNA repair 2.3µM*, MCF10A rerep 3.3µM*, ELG1-Luc inh 1.6µM*, ELG1 MMS Luc inconclusive, ELG1 5-FU inconclusive, ELG1 MMS viab -10% and Cell viab unstim inconclusive.
Screening CN1CCN(CC(=O)N2N=C(c3cccs3)CC2c2ccco2)CC1 (configuration not stated) returned Gal4-VP16 FLuc inconclusive, SW480 rerep -40%, RORg inh -40%, ELG1 DNA repair -11% and MCF10A rerep -2%.
